# PINK1 expr mod – changes PINK1 expression; PINK1 immunofluorescence, high-content cytometry, 24 h; Potency, µM (top dose mostly 76.6 µM), actives largely listed as activators; 410,000 tested, 0.2% active; AID 624263; active = well fitted activation curve with a large enough effect; inconclusive = small, poorly fitted or top-dose-only effect; cell line not stated here; note: nearly all actives have a fitted effect of over 65% in size
#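 Stable cell line, 250 cells/well, 12 h attachment; compounds pinned at 5 concentrations, 24 h; CCCP control. Fixed with nuclear dye, primary antibodies 12 h at 10 degrees C, secondary plus cell stain; laser-scanning cytometer read.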
# VP16 counter – inhibits Gal4-VP16 luciferase reporter, ROR gamma counter-screen. Drosophila S2 Gal4-VP16 UAS-luciferase, luminescence, 20 h. 310,000 tested, 3.5% active. Potency, µM (highest dose often 53.6 µM), actives largely listed as inhibitors;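 note: Gal4-VP16 expression switched on by copper sulfate through the metallothionein promoter; nearly all actives have a fitted effect of over 50% in size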
# ClpP mod – qHTS Assay for Activators of ClpP; purified B. subtilis ClpP, FRET peptide cleavage, 20 min; Potency, µM (doses to about 57.5 µM); 340,000 tested, 1.9% active; AID 651965, 2013; active = well fitted falling curve with a large enough effect; inconclusive = small, poorly fitted or top-dose-only effect; inactive = no such curve, though single readings can be large or run the other way; note: the source files actives as falling curves though it sought activators and does not explain the sign; nearly all actives have a fitted effect of over 65% in size
# Target sequence (P80244 whole entry, looked up): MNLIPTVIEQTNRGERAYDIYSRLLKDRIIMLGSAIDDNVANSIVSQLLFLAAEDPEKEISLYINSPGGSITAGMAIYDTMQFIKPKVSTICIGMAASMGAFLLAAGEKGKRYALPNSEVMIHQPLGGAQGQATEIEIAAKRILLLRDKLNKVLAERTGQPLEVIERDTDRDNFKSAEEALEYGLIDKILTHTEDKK
#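 Purified B. subtilis ClpP, 10 microg/mL final in Tris/HCl pH8 with KCl, BSA, glycerol and Tween-20, cleaved an Abz/nitrotyrosine-quenched decapeptide. Fluorescence (ex 320, em 430) was read at 0 and 20 min at room temperature. Delta was normalized to 5.8 microM ADEP and DMSO/no-enzyme controls.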
# Sfp PPTase inh – inhibitors of Bacillus subtilis Sfp phosphopantetheinyl transferase; Biochemical Sfp PPTase activity, qHTS; Potency, µM, actives largely listed as inhibitors; 310,000 tested, 3.5% active;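 note: the enzyme is Sfp with the accession as filed and its product quenches rhodamine fluorescence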
#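 Reaction rates are the 30-min fluorescence difference (ex 525, em 598 nm) in wells containing 15 nM Sfp, 5 uM rhodamine-CoA and 12.5 uM BHQ-2-YbbR at pH 7.6 with 10 mM MgCl2.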
# Epigenetic derep – epigenetic control regulation, reporter derepression; murine LDR cells, GFP reporter derepression, 30 h; Potency, µM (top dose mostly 53.9 µM), most hits filed as activators; 280,000 tested, 0.2% active; AID 1865; note: nearly all actives have a fitted effect of over 60% in size
#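 Murine LDR cells bearing a silenced CMV-driven GFP reporter were exposed to compound for 30 h at 37 C. After PBS washes, GFP-positive cells (20-120 um objects) counted by laser-scanning microplate cytometry.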
# RORgamma inh – blocks mouse ROR gamma transcriptional activity. Drosophila S2 Gal4-RORgamma UAS-luciferase reporter, 20 h. P51450. 310,000 tested, 5.4% active. Potency, µM (top dose mostly 53.6 µM), hits mostly inhibitors; note: nearly all actives have a fitted effect of over 60% in size
# Target sequence (P51450 whole entry, looked up, the tested form may be a part): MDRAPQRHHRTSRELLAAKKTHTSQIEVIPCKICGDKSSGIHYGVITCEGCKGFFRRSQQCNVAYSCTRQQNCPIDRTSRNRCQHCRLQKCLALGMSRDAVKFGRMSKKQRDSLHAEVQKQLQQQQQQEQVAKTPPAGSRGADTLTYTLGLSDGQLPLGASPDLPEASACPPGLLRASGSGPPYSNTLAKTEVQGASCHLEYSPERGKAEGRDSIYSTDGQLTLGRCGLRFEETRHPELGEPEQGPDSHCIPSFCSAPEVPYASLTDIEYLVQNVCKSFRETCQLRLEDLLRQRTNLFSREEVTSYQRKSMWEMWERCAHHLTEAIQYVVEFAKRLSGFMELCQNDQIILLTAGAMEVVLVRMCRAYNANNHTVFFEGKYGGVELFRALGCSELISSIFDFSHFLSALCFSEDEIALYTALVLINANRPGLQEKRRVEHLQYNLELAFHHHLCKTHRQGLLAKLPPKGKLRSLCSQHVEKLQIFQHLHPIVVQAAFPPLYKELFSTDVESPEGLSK
#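 Read-out: Photinus luciferase luminescence; inhibitors lower reporter signal. Insect Schneider cells with Gal4-ROR gamma fusion under metallothionein promoter, UAS reporter; 700 uM final copper sulfate induction, 20 hr, ambient temperature.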
# Hits are given with their value; 0 = inactive; ? = inconclusive; - = no result given; [ ] = another dose, or the depositor's remark. Compounds with a hit are over-represented: about 8.1% of the library has one in this group of screens. Unless noted, calls come from the whole dose curve; as a rule, active = well fitted curve in the direction sought with a large enough effect; inconclusive = small, poorly fitted or top-dose-only effect, or another doubt; inactive = no such curve, though single readings can be large; an effect the other way counts as inactive or inconclusive.
SMILES,PINK1 expr mod,VP16 counter,ClpP mod,Sfp PPTase inh,Epigenetic derep,RORgamma inh
Cc1ccc(-n2nc3ccc(NC(=O)/C=C/c4ccco4)cc3n2)cc1,?,0,28µM,?,0,0
COC(=O)c1cc(Cl)c(NC(=O)/C=C/c2ccc(Cl)cc2)cc1OC,?,0[0.365 µM],0,0,0,?
COc1ccc(CNC(=O)c2cc3c(=O)n(Cc4cccnc4)ccc3nc2C)cc1,0,-,25µM,-,0,-
O=C(N/N=C/c1cccs1)c1ccccn1,0,?,0,50µM,0,14µM
COc1ccc(-c2nc3ccccc3o2)cc1NC(=O)c1ccc(-c2cccc(Cl)c2C)o1,0,-,0,-,0,-
O=c1oc2cc(OCc3c(F)c(F)c(F)c(F)c3F)ccc2cc1-c1ccccn1,0,0,15.8µM,0,0,0
COc1ccc2cc(CNc3ccc(C)cc3)c(=O)n(CC(=O)Nc3cccc(C(F)(F)F)c3)c2c1,0,-,0,-,0,-
COc1ccc(NC(=O)c2ccc3c(=O)n(-c4ccc(OC)cc4OC)c(=S)[nH]c3c2)cc1,0,11µM,0,0,0,5µM
COC(=O)c1ccc(NC(=O)CSc2cn(CC(=O)N3CCCCCC3)c3ccccc23)cc1,0,-,0,-,0,-
CC1CCCN(S(=O)(=O)c2ccc(C(=O)Nc3sc4c(c3C(N)=O)CCN(C)C4)cc2)C1 (stereo not drawn),0,?,0,0,-,?
Cc1ccc(C)c(N2CCN(C(=O)CCS(=O)(=O)c3ccc4c(c3)CC(=O)N4C)CC2)c1,0,-,0,-,0,-
COc1cccc(CNC(=O)c2ccc(-n3c(C)cc4c3CCC(C)C4)cc2)c1 (stereo not drawn),0,-,0,-,0,-
CCOc1ccc(C(=O)CCN2CCCCCC2)cc1,0,5.62µM,0,?,0,4.47µM
O=C(N/N=C/c1cc(Br)cs1)c1ccc2c(c1)OCCO2,0,?,-,0,0,11µM
O=C(CCC(=O)Nc1cccc(Cl)c1)N/N=C/c1cc([N+](=O)[O-])ccc1O,0,?,-,0,0,11.2µM
C=CCCc1ccc(C#N)c(SCc2c(C(=O)OCC)c3cc(OC(C)=O)c(Br)cc3n2C)n1,0,0,0,?,12.6µM,0
Cc1cccc(N(C)C(=O)CCNS(=O)(=O)c2ccc3c(c2)CCN3C(=O)C2CC2)c1,0,-,0,-,0,-
CCc1cccc(C)c1NC(=O)c1cc(S(=O)(=O)N(C)Cc2ccccc2)ccc1F,0,-,0,-,0,-
CN(C)c1cccc(C(=O)OCc2cc(=O)oc3cc(O)ccc23)c1,0,?,0,0,?,8.9µM
COc1cccc(CNc2ccc(N3CCCCC3)cc2)c1OC,0,?,0,2.8µM,0,?
COc1ccc(-n2ncc3c2ncn2nc(-c4ccc(Cl)cc4Cl)nc32)cc1,0,-,0,-,0,-
Cc1ccc2nc(NS(=O)(=O)c3cn(C)nc3C)sc2c1,0,11.2µM,0,0,-,14.1µM
CCOc1ccccc1N(C(=O)c1ccccc1Cl)C1=NC(C)(C)CS1,0,0,0,0,0,17.8µM
Cc1cc(C)c(NC(=S)NC(=O)c2ccc(-c3ccccc3)cc2)c(C)c1,0,5.62µM,0,0,0,4.47µM
CCN(CC)c1ccc(/C=N/N=C(c2ccccc2)c2ccccc2)c(O)c1,0,20µM,0,0,0,?
SMILES,PINK1 expr mod,VP16 counter,ClpP mod,Sfp PPTase inh,Epigenetic derep,RORgamma inh
COc1ccc(C(=O)C[n+]2ccccc2Cl)cc1,-,-,0,-,-,-
CCOc1ccc(NC(=O)c2ccc(-c3ccccc3)s2)cc1,0,-,0,-,0,-
CSCC[C@H](NC(=O)[C@H](CC(C)C)N1CCC(NC(=O)[C@@H](NC(=O)[C@H](Cc2ccccc2)NC(=O)[C@H](CO)NC(=O)[C@H](CC(=O)O)NC(=O)[C@@H](N)CCCCN)C(C)C)C1=O)C(N)=O (stereo partly drawn),-,0,-,0,-,0
Cc1cc(N/N=C/c2cccc(Br)c2)nc2ccccc12,0,?,0,20µM,0,11µM
CCOc1ccc2[nH]c(=O)c(CN(Cc3cccs3)Cc3nnnn3C(C)(C)C)cc2c1,-,?,0,0,0,?
COc1ccc(-c2cn3cc(C(F)(F)F)cc(Cl)c3n2)cc1,0,0,-,0,0,0
CCN1CCC(N(Cc2ccc3c(c2)OCO3)C(=O)Nc2cc(Cl)ccc2C(=O)OC)CC1,0,-,0,-,0,-
COc1cc2c(cc1OC)CN(c1nc(CN3CCOCC3)nc3sc4c(c13)CCC(C)C4)CC2 (stereo not drawn),0,?,0,0,0,11µM
CCc1ccc(C(=O)NNC(=O)OC)cc1,0,0,14µM,0,0,0
COc1ccc(Cn2ccc3nc(C)c(C(=O)N4CCN(c5ccccc5OC)CC4)cc3c2=O)cc1,0,-,0,-,0,-
Cc1ccc(-n2c(=O)c3c4c(sc3n(CC(=O)Nc3ccccc3C)c2=O)CCCCC4)cc1C,0,-,0,-,0,-
CC1(C)Cc2nc3sc4c(N(CCO)CCO)nnnc4c3cc2CO1,0,0,0,0,0,0
Cc1ccc(-c2cn3c4c(=O)n(C)c(=O)n(C)c4nc3n2-c2cccc(Cl)c2)cc1,0,-,0,-,0,-
CCOc1cc(C)c(-c2onc(C(F)(F)F)c2-c2csc(C)n2)c(O)c1,0,11µM,0,0,0,0
Cc1cccc(-c2c3c(=O)n(C)c(=O)n(C)c3cn2CCO)c1,0,0,28µM,0,0,0
O=C(NN=C1CCC(c2ccccc2)CC1)c1ccccc1-n1cccc1 (stereo not drawn),0,0,32µM,0,0,0
CSc1nnc(C)c(=O)n1COC(=O)COc1ccccc1C,0,0,28µM,0,0,0
O=C(NC(=S)NNC(=O)[C@H]1C[C@@H]1c1ccccc1)c1ccc(F)cc1,0,?,0,?,0,10µM
Cc1cc(C)n2ncc(-c3cccc(Br)c3)c2n1,0,0,-,0,-,0
COc1ccc(NC(=O)c2cc3c(=O)n(Cc4cccnc4)ccc3nc2C)cc1OC,0,-,0,-,0,-
Cc1ccc(S(=O)(=O)c2c(N)n(CCN3CCOCC3)c3nc4ccccc4nc23)cc1C,0,0,28µM,0,0,0[10 µM]
CN(C)CCn1c(=S)[nH]c2ccccc2c1=O,0,0,0,?,0,0
Cc1cc(C(=O)NC2CCCc3c2cnn3-c2ccc(C)c(C)c2)no1 (stereo not drawn),0,0,0,0,-,?
CCOC(=O)c1nnn(-c2nonc2-n2cccc2)c1-c1cccc([N+](=O)[O-])c1,0,0,28µM,0,0,0
COc1cc2c(cc1OC)C(c1cc3cc4c(cc3[nH]c1=O)OCO4)N(C(=O)C1CC1)CC2 (stereo not drawn),0,0,25µM,40µM,0,0
Cc1ccc(CNC(=O)CCCc2nnc3n(CC(C)C)c(=O)c4sccc4n23)cc1,0,-,0,-,0,-
O=C(Nc1nccs1)c1cn2ccccc2n1,0,7.1µM,0,?,0,2µM
COc1ccc(NC(C)C(=O)N/N=C/c2c(O)ccc3ccccc23)cc1 (stereo not drawn),0,3.55µM,-,0,-,1.58µM

# Bioassay records (PubChem BioAssay)
